Source: PubChem BioAssay (several laboratories)
Rows were chosen to be rich in hits. Some 4% of all compounds tested hit in one or more screens of this group.
Shn3 3UTR inh: reduces Shn3 3'UTR luciferase signal in osteoblasts; Clone20 osteoblast Shn3 3'UTR firefly luciferase, 24 h; 0.52% of 360,000 active; inhibition, % at 12.5 µM;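 active = mean inhibition of at least 75% with every replicate also reaching 75%; inconclusive = mean inhibition at least 75% but some replicate below; inactive = mean inhibition below 75%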;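 also: 0% = median of neutral control wells and 100% = pilot-screen positive control compound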
Gli-Sufu block: Gli-Sufu pathway antagonism. 0.74% of 340,000 active. inhibition, % at 5 µM. Sufu-KO-LIGHT fibroblasts, Gli luciferase reporter luminescence. AID 588413;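 active = inhibition above about 55%, limit read from the data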;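 also: 0% = DMSO-treated cells and 100% = wells with medium but no cells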
CSC inhib: cancer stem cell inhibition; cancer stem cell-like cells viability, luminescence; inhibition, % at 7.5 µM; 1.1% of 300,000 active; AID 2717; in the data active = inhibition above about 75%; inconclusive = no clear call, values can overlap the other calls; tested in HMLE shEcad cells
Beta cell apopt: blocks beta cell apoptosis; AID 435005; 0.8% of 300,000 active; protection from apoptosis, % (concentration not given with the values); INS-1E cytokine-induced death, ATP luminescence, 48 h; percent of positive-control rescue, neutral wells zero;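 active = Every replicate reaches about 75%, or at least half do and their mean reaches it too, limit read from the data; inconclusive = At least half of replicates reach the limit but their mean does not; inactive = Under half of replicates reach the limit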;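 also: 0% = cytokine-treated negative control wells and 100% = positive control rescue; higher means more ATP so stronger rescue from cytokine killing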
PAX8 reporter: lowers PAX8-driven luciferase in RMG-I cells. RMG-I TPO-luciferase reporter, SteadyGlo, 24 h. 1.2% of 360,000 active. inhibition, % at 12.6 µM. AID 652154;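 active = mean replicate inhibition at least 60% with every replicate also reaching 60%; inconclusive = only one of the two criteria is met; inactive = mean below 60% and not all replicates reaching 60%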;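 also: luciferase light reporting Pax8 driven TPO promoter activity; plate controls were median of neutral control wells for no effect and mitoxantrone controls for full effect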
Mdm2-MdmX inh: human Mdm2/MdmX binding inhibition; SaOS-2 split-luciferase Mdm2/MdmX complementation, luminescence; AID 485346; 3% of 330,000 active; inhibition, % at 8 µM;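 active = inhibition of at least 50% at 8 µM in the primary screen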
Target sequence (O15151 whole entry, looked up): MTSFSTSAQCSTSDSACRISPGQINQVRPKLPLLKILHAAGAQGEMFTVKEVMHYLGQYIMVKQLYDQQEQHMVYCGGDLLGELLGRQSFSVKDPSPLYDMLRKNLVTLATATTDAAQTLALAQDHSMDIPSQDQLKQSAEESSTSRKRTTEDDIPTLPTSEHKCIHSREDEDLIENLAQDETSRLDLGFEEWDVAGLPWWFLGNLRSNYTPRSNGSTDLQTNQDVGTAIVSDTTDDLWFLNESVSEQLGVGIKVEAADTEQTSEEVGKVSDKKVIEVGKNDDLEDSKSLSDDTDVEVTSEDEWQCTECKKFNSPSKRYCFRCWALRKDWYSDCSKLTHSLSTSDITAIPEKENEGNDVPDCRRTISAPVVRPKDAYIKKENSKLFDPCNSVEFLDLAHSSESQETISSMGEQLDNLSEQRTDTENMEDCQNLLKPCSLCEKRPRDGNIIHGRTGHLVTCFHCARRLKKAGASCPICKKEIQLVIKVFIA
Target sequence (Q00987 whole entry, looked up): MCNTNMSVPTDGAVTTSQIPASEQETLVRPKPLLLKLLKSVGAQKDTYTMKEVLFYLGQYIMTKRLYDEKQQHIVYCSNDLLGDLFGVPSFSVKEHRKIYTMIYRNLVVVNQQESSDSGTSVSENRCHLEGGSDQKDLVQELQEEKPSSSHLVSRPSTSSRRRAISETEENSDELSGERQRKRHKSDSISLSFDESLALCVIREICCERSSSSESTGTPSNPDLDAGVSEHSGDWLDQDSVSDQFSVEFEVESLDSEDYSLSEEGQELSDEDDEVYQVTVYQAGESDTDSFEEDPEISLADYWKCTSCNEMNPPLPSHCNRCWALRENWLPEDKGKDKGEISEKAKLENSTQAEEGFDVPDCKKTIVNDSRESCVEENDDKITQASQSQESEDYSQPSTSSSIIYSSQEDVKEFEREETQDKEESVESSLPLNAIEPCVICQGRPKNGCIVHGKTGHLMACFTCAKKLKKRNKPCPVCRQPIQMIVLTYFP
Mdm2 MdmX conf: confirmation of human Mdm2/MdmX interaction inhibitors; Mdm2-MdmX binding, luminescent assay; shares compounds with Mdm2-MdmX inh; 55% of 10,000 active; inhibition, % at 8 µM; AID 489028; in the data active = inhibition above about 40%
FLuc counter: counter-screen for Mdm2/MdmX inhibitors: full-length luciferase; 77% of 6,200 active; shares compounds with Mdm2-MdmX inh; inhibition, % at 8 µM; SaOS-2 full-length luciferase counterscreen, luminescence;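 active = mean inhibition at 8 µM reaching about 37%, which flags the compound as non-specific, limit read from the data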;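 also: p53-null SaOS-2 cells with luciferase driven by a doxycycline-inducible promoter; compound on cells about two nights before reading with doxycycline added after day one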
* hit, by the source's call; ? = inconclusive; / = no result given.

SMILES	Shn3 3UTR inh	Gli-Sufu block	CSC inhib	Beta cell apopt	PAX8 reporter	Mdm2-MdmX inh	Mdm2 MdmX conf	others
CC(=O)N[C@H]1C(O)O[C@H](CO)[C@@H](O)[C@@H]1O (stereo partly drawn)	-63	3	-1	5	-5	6	/
CCCCN(C)CCNC(=O)c1cc(-c2cccnc2)nc2ccc(S(=O)(=O)N3CCC(C)CC3)cc12	-14	18	-1	0	13	96*	26
O=C(C[C@H]1C[C@@H]2c3cc(NS(=O)(=O)c4ccc(F)cc4)ccc3O[C@@H]2[C@H](CO)O1)NC1CCCCC1	/	/	/	/	7	/	/
COC(=O)c1c(CC[C@@H](CO)NC(=O)N[C@H](Cc2ccccc2)Cn2cc(-c3ccccn3)nn2)oc(C(C)=O)c1C(=O)OC	/	/	/	/	2	/	/
COc1cccc(C2c3[nH]c4ccccc4c3CCN2Cc2cccn2-c2ncccn2)c1 (stereo not drawn)	-5	7	8	4	10	8	/
COc1ccccc1N1CCN(C(=O)CSc2ccccc2)CC1	-24	-15	-1	-6	/	-28	/
COc1ccc(Nc2c3c(nc4ccccc24)CCC3)c(OC)c1	50	30	15	15	29	47	/
C=C1CCC2[C@](C)(CO)[C@H](O)CC[C@@]2(C)[C@@H]1C/C=C1\C(=O)OC[C@H]1O (stereo partly drawn)	-10	3	-12	-17	/	69*	63*	FLuc counter=27
CCOC(=O)c1[nH]c2c(c1C)C(=O)CC(c1ccco1)C2 (stereo not drawn)	11	39	60	33	83*	60*	59*	FLuc counter=84*
Cc1c(C(=O)OCCOC(C)C)[nH]c2c1C(=O)CC(c1ccco1)C2 (stereo not drawn)	23	54	54	40	/	64*	48*	FLuc counter=86*
C[C@@H]1CN([C@H](C)CO)C(=O)Cc2cc(NC(=O)Cc3ccccc3)ccc2O[C@@H]1CN(C)Cc1ccc(C(=O)O)cc1	/	/	/	/	12	/	/
CC(C)c1nc(NCCO)c(C#N)c2c1CCCC2	9	-7	-8	-9	-15	53*	57*	FLuc counter=35
Cc1ccccc1S(=O)(=O)N1[C@@H](C#N)[C@H](c2ccc(-c3ccccc3)cc2)[C@@H]1CO	/	/	/	/	-5	/	/
O=C(c1ccccn1)N1C[C@H]2[C@@H](c3ccccc31)[C@@H](CO)N2C(=O)c1ccccn1	/	/	/	/	-4	/	/
Cc1noc(C)c1S(=O)(=O)N(C)C[C@H]1Oc2ccc(NC(=O)Nc3ccc4c(c3)OCO4)cc2CC(=O)N([C@@H](C)CO)C[C@H]1C	/	/	/	/	13	/	/
COc1cc(C(CCN2CCCCC2)c2c(OC)cc(OC)c3c(-c4ccccc4)cc(=O)oc23)cc(OC)c1OC (stereo not drawn)	7	-8	-6	11	31	65*	24
Cn1c(=O)c2c(nc(Oc3ccc4ccccc4c3)n2C)n(C)c1=O	6	-4	6	-4	/	52*	62*	FLuc counter=34
CCCOc1c(OC)cccc1C1CC(=O)Nc2cc3c(cc21)OCCO3 (stereo not drawn)	16	6	?	2	/	52*	55*	FLuc counter=68*
Cc1c(C(=O)OC/C(O)=C(\C#N)c2nc3ccccc3[nH]2)oc2ccc(Br)cc12	1	9	27	0	18	85*	14
COc1ccc(/C=N/Nc2nonc2N)cc1OC	1	1	1	3	0	51*	8
CC(=O)Nc1sc(N/N=C\c2ccccc2Cl)nc1-c1cccs1	5	17	-7	1	-62	51*	61*	FLuc counter=96*
CS(=O)(=O)N1c2ccccc2[C@]2([C@@]34C[C@H]5C(=O)N[C@@H](Cc6ccccc6)C(=O)N5[C@@H]3N(S(C)(=O)=O)c3ccccc34)C[C@H]3C(=O)N[C@@H](Cc4ccccc4)C(=O)N3[C@H]12	/	2	1	-8	-5	23	/
COC(=O)c1cccc(NC(=O)Nc2ccc(Cl)c(Cl)c2)c1	13	-55	97*	82*	/	80*	80*	FLuc counter=40*
CC(=O)COc1cccc2ccc(/C=C/c3ccc(Br)s3)nc12	14	-2	40	-1	-28	15	/
O=[N+]([O-])c1cc(Cl)cc(/C=N\Nc2ccccn2)c1O	89*	57*	112*	109*	/	70*	77*	FLuc counter=55*
SMILES	Shn3 3UTR inh	Gli-Sufu block	CSC inhib	Beta cell apopt	PAX8 reporter	Mdm2-MdmX inh	Mdm2 MdmX conf	others
CC(C)CC(=O)O/N=C1\C(=O)N(Cc2ccc(Cl)cc2)c2ccc([N+](=O)[O-])cc21	/	/	/	22	/	60*	26
O=C1c2ccccc2C(=O)C12OC2c1ccc(Cl)cc1 (stereo not drawn)	/	/	15	5	/	81*	-8
COc1ccc(S(=O)(=O)N(C)C[C@H]2OCCCC[C@H](C)Oc3ccc(NC(=O)CCC(F)(F)F)cc3C(=O)N([C@H](C)CO)C[C@@H]2C)cc1	/	/	/	/	-18	/	/
COC(=O)N1C(=O)[C@@](c2ccccc2)(C(C)C)N1C(=O)OC	17	-2	16	0	/	55*	31
CC(C)Cn1c(=O)c(C(=O)Nc2ccccc2S(N)(=O)=O)c(O)c2ccccc21	0	0	54	6	/	63*	60*	FLuc counter=26
C[C@H]1CN([C@@H](C)CO)C(=O)c2cccc(NC(=O)Nc3ccccc3)c2O[C@@H]1CN(C)S(=O)(=O)c1ccc(Cl)cc1	/	/	/	/	8	/	/
O=C(Cc1nc2ccccc2[nH]1)c1cccc([N+](=O)[O-])c1	39	1	91*	59	62*	87*	77*	FLuc counter=39*
CCc1nc2c(c(=O)c3ccccc3n2C)c(=O)n1C1CCCCCC1	1	12	34	41	-8	52*	76*	FLuc counter=81*
C[C@@H](NC(=O)[C@H]1[C@H](CO)[C@H]2Cn3c(ccc(C4=CCCCC4)c3=O)[C@@H]1N2)c1ccccc1	/	/	/	/	3	/	/
COc1ccc(C(=O)Nc2ccccc2C(=O)N(Cc2ccco2)C(C(N)=O)C(C)C)cc1 (stereo not drawn)	-40	-28	-4	-4	/	66*	21
CO[C@@H]1CC[C@H]2CCOc3c(C#N)cccc3C(=O)N(C)CC3(CCCCC3)CC(=O)N(C)C[C@H]1O2	/	/	/	/	-22	/	/
Cc1ccc(-c2ccc([C@H]3[C@@H](CO)N4CCCCN(C(=O)Nc5cccc(F)c5)C[C@@H]34)cc2)cc1	/	/	/	/	11	/	/
CCOC(=O)c1c(C)[nH]c(C(=O)CSc2nnc(-c3cccs3)n2Cc2ccccc2)c1C	25	0	19	11	11	65*	42*	FLuc counter=40*
CO[C@@H]1CN(C)C(=O)c2cc(NS(=O)(=O)c3ccccc3C)ccc2OC[C@H](C)N(C)C[C@@H]1C	/	/	/	/	-8	/	/
Cc1ccc(C2Oc3ccccc3C3=C2C(c2cccs2)n2ncnc2N3)cc1 (stereo not drawn)	26	3	61	21	/	58*	70*	FLuc counter=37*
CCOc1ccccc1NC(=O)c1cccc(NC(=O)c2ccco2)c1	8	-1	60	17	/	62*	67*	FLuc counter=64*
Nc1ccc2c(c1)C(=O)c1ccccc1-2	3	-1	-7	5	-2	32	/
O=C1[C@H]2[C@@H](c3ccc(F)cc3)N3C(=O)N(c4ccc(Br)cc4)C(=O)[C@@]3(Cc3ccc(Cl)cc3)[C@H]2C(=O)N1C1CCCCC1	4	1	1	10	41	85*	94*	FLuc counter=28
